From PubChem BioAssay AID1626 (SRMLSC, 2009)
In all, about 220,000 compounds went through this assay and about 2,000 (0.91%) were called active. Not shown: some 2% with an inconclusive outcome. A selection follows. Entries with a potency or affinity are not part of this list. A number with no mark means an inactive call. No stated cut-off is given here; in the data, inconclusive means inhibition above about 80% without an active follow-up result; inactive means below that; test concentration not stated here.

Test: M. tuberculosis H37Rv growth inhibitors, H37Rv strain (AID 1626);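 further: bacteria incubated seven days before Alamar blue readout; 0% = bacteria only wells and 100% = bacteria with antibiotic wells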
Conditions: stronger effect = higher value, concentration not given here
Work on CCOC(=O)c1c(CN2CCC(C)CC2)n(C)c2cc(Br)c(OC)cc12 yielded an inhibition of 11.6%. With COc1ccccc1NS(=O)(=O)c1cc(C)ccc1C the inhibition was -7.48%. CC(NC(=O)c1ccccc1F)c1nnc(SCc2nc3ccccc3c(=O)[nH]2)n1C (stereo not given) gave an inhibition of -3.02%. CNc1ncnc2sc(-c3ccccc3)cc12 gave an inhibition of -0.065%. With Cc1c(-c2ccccc2)sc2nc[nH]c(=S)c12 the inhibition was 89.6%. Compound O=c1[nH]cnc2sc(-c3ccccc3)cc12 has an inhibition of 40%. Cc1sc2nc(Cc3ccccc3)[nH]c(=O)c2c1-c1ccccc1 showed an inhibition of -4.69%. For c1ccc2c(c1)NC1(CCCCCC1)n1c-2nc2ccccc21, the inhibition was -3.46%. COc1ccc(CCn2c(-c3ccc(Cl)cc3)n[nH]c2=S)cc1OC showed an inhibition of 1.97%. For COc1ccc(C(=O)NCCc2nnc3ccc(SCC(=O)Nc4cc(C)on4)nn23)cc1, the inhibition was 14.5%. In the case of COc1ccc(C(CC(=O)Nc2nccs2)n2cccc2)cc1 (stereo not given), the inhibition is reported as -4.49%. With O=[N+]([O-])c1ccc(-n2nnnc2-c2ccccc2)cc1 the inhibition was 1.98%. CCOC(=O)c1nnn(-c2ccc([N+](=O)[O-])cc2[N+](=O)[O-])c1C showed an inhibition of -6.3%. Cc1ccc(-c2csc3nc(C)n(N)c(=O)c23)cc1 showed an inhibition of 3.11%. In the case of COc1ccc(C(=O)COC(=O)CNC(=O)C2CCCCC2)c(OC)c1, the inhibition is reported as -2.99%. In the case of COc1ccc(O)c(C(=O)CC(=O)c2ccccc2)c1, the inhibition is reported as 0.06%. For COc1ccc(O)c(C(=O)CC(=O)c2ccc(F)cc2)c1, the inhibition was -1.1%. COc1ccccc1CCNC(=O)Cc1cccs1 gave an inhibition of 4.99%. Cc1cccc(N(CC(N)=O)S(C)(=O)=O)c1C showed an inhibition of 9.11%. For Cc1ccc2nc(NC(=O)C(NS(=O)(=O)c3cccc4nsnc34)C(C)C)sc2c1 (stereo not given), the inhibition was 11.5%. In the case of COc1ccc(NC(=S)NCc2ccco2)c(OC)c1, the inhibition is reported as -0.51%. With CCOc1ccc(CCNC(=O)CSc2cc(=O)n(C)c3cc(Cl)ccc23)cc1OCC the inhibition was -8.35%. With COc1ccc(N/C=C\C(=O)c2ccc3c(c2)OCO3)cc1 the inhibition was 77.1%. COc1ccc(OC)c(N/C(C)=C/C(=O)c2ccc(C)o2)c1 gave an inhibition of -3.01%. COC(=O)c1ccc(N/C=C\C(=O)c2ccc3c(c2)OCO3)cc1 showed an inhibition of 17.8%. With CC(=O)Nc1ccc(N/C=C/C(=O)c2ccc(C)o2)cc1 the inhibition was 7.24%. For COc1ccc(C(=O)/C=C(\C)Nc2ccc3c(c2)OCO3)cc1, the inhibition was 53.2%. For CCOc1ccc(N/C(C)=C/C(=O)c2ccc3c(c2)OCCO3)cc1, the inhibition was 77.8%. Compound COCCN(CCOC)C(=O)C1CCCN(S(=O)(=O)c2ccc(NC(=O)OC)cc2)C1 (stereo not given) has an inhibition of -2.59%. For COc1cccc(Oc2coc3cc(OC(=O)N4CCOCC4)ccc3c2=O)c1, the inhibition was -2.14%. Compound CN(C)CCCN(C(=O)c1ccc(S(=O)(=O)N(C)C)cc1)c1nc2cc3c(cc2s1)OCO3 has an inhibition of -1.53%. With CCOC(=O)c1ccccc1NC(=O)Cn1cnc2c(nnn2-c2ccc(C)cc2)c1=O the inhibition was 1.13%. For O=[N+]([O-])c1ccc(N2CCN(S(=O)(=O)c3ccccc3)CC2)cc1NCc1ccco1, the inhibition was -1.65%. For O=S(=O)(NCc1ccccc1)c1ccc(S(=O)(=O)N(Cc2ccccn2)C2CCCC2)cc1, the inhibition was -1.41%. O=C1CC(/C=C/c2ccccc2)=Nc2ccccc2N1 gave an inhibition of 2.15%. In the case of O=C1CC(/C=C/c2ccncc2)=Nc2ccccc2N1, the inhibition is reported as -0.28%. For CCOc1cccc(-c2cc(-c3n[nH]c(=S)n3CC)c3ccccc3n2)c1, the inhibition was 14.2%. COc1ccc(CNC(=O)COC(=O)C2CCN(S(=O)(=O)c3ccccc3C(F)(F)F)CC2)cc1 showed an inhibition of 1.6%. Compound CC1C(c2ccccc2)C(C#N)(C#N)C2(C#N)C(=O)NC1(N)C2C (stereo not given) has an inhibition of -0.87%. Compound O=[N+]([O-])c1ccc(Cl)cc1Sc1nc2ccccc2o1 has an inhibition of -9.56%. O=[N+]([O-])c1cc(Cl)ccc1Sc1cccc2cccnc12 gave an inhibition of 28.5%. In the case of O=[N+]([O-])c1ccc(CSc2nc3ccccc3o2)cc1, the inhibition is reported as -1.9%. In the case of O=[N+]([O-])c1ccc(Sc2cccc3cccnc23)cc1, the inhibition is reported as 30.8%. For O=C(c1ccc(Cl)c(S(=O)(=O)N2CCCC2)c1)N1CCN(c2ccc(F)cc2)CC1, the inhibition was 3.62%. Work on COc1ccc(NC(=O)CSc2nc(NS(=O)(=O)c3ccccc3)cc(=O)[nH]2)cc1 yielded an inhibition of 3.87%. With CC(Sc1ccccc1)C(=O)Nc1ccccc1C(=O)N1CCOCC1 (stereo not given) the inhibition was -11.3%. Work on CC(C)(C)c1cc(-c2ccccc2)no1 yielded an inhibition of 10.7%. In the case of COc1ccccc1C(=O)Nc1ccc(N2CCN(Cc3ccccc3)CC2)cc1, the inhibition is reported as 40.9%. For COc1ccc(C(=O)Nc2ccc(N3CCN(Cc4ccccc4)CC3)cc2)cc1, the inhibition was 4.64%. In the case of O=C(NNc1ccc(-c2csnn2)cc1)c1cc(Cl)cc(Cl)c1, the inhibition is reported as 27.1%. CCCCC1=CC2=C(c3ccco3)C(=O)C(C)(OC(=O)c3ccc(OC)cc3)C(=O)C2=CN1CCCOC(C)C (stereo not given) showed an inhibition of -5.76%. CC(=O)OC(C(=O)N1CCOCC1)c1c(F)cccc1F (stereo not given) gave an inhibition of -0.03%. Compound O=C(CNC(=O)c1ccc(-c2ccccc2)cc1)OCc1ccc(Br)cc1 has an inhibition of 6.21%. Cc1ccc(C(=O)N/C(=C\c2ccccc2)C(=O)OCc2ccccc2)cc1 showed an inhibition of 12.7%. Work on O=C(CCCNC(=O)/C(=C/c1ccc(Br)cc1)NC(=O)c1ccccc1)OCc1ccccc1 yielded an inhibition of 1.44%. Compound O=C(CCCNC(=O)/C(=C\c1ccc(F)cc1)NC(=O)c1ccccc1)OCc1ccccc1 has an inhibition of 1.82%. With COc1ccc(-c2cn3cc(C(F)(F)F)cc(Cl)c3n2)cc1 the inhibition was 65.8%. Compound CCCc1cc(C(N)=O)c(NC(C)=O)s1 has an inhibition of 2.59%. For O=C(c1cc(-c2ccccc2)on1)N1CCc2ccccc2C1, the inhibition was -6.16%. Work on CCOc1ccc(C2c3c(oc4cc(C)c(C)cc4c3=O)C(=O)N2CCCN2CCOCC2)cc1 (stereo not given) yielded an inhibition of -8.64%.
